# Data reported in the supplement of paper PMC8728848.
# Shown is part of a subset that was picked to be rich in the strongest signals.
# B1: VLRB.aGPA.23-GCN4-biotin (Petromyzon marinus) (protein)
# chain: ACPSQCSCSGTEVNCAGKSLASVPAGIPTTTRVLYLNSNQITKLEPGVFDRLANLRELHLWGNQLVSLPPGVFDNLANLEKLWLNSNQLTSLPAGLFDRLVNLEHLGLCCMKLTELPSGAFDKLTRLKQLGLDQNQLKSIPDGAFARLPSLTHVWLHTNPWDCQCTDILYLSGWVAQHSSIVGEGWPWRHSPDSAKCSGTNTPVRAVTEASTSPSKCP
# Tests used:
# Test in all cases: glycan array binding signal (z-score within array); higher = stronger binding
# Details in all cases: glycan notation: IUPAC condensed, linker removed
# Gal6S(b1-4)GlcNAc = target: Gal6S(b1-4)GlcNAc
# How it was run: (§1)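 Glycan array binding is given as a within-array Z-score, which can be read as non-binding when negative. The arrays, 3228 of them, came from the Consortium for Functional Glycomics database and were retained only where the protein sequence was available. Z-scores were averaged across arrays of the same protein sequence at different concentrations or buffers and across linkers.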
# [1] = target: GalNAc(a1-3)GalNAc(b1-3)Gal(a1-4)Gal(b1-4)GlcNAc
# How it was run: as §1
# GalNAc(b1-3)Gal = target: GalNAc(b1-3)Gal
# How it was run: as §1
# GalNAc(b1-4)GlcNAc6S = target: GalNAc(b1-4)GlcNAc6S
# How it was run: as §1
# [2] = target: Glc(a1-4)Glc(a1-4)Glc(a1-4)Glc
# How it was run: as §1
# Glc(a1-6)Glc(a1-6)Glc = target: Glc(a1-6)Glc(a1-6)Glc
# How it was run: as §1
# [3] = target: Glc(a1-6)Glc(a1-6)Glc(a1-6)Glc
# How it was run: as §1
# [4] = target: GlcNAc(a1-4)Gal(b1-4)GlcNAc(b1-3)Gal(b1-4)[Fuc(a1-3)]GlcNAc(b1-3)Gal(b1-4)[Fuc(a1-3)]GlcNAc
# How it was run: as §1
# [5] = target: GlcNAc(a1-6)Gal(b1-4)GlcNAc
# How it was run: as §1
# [6] = target: GlcNAc(b1-2)[GlcNAc(b1-6)]Man(a1-6)[GlcNAc(b1-2)Man(a1-3)]Man(b1-4)GlcNAc(b1-4)GlcNAc
# How it was run: as §1
# [7] = target: GlcNAc(b1-2)[GlcNAc(b1-6)]Man(a1-6)[GlcNAc(b1-4)][GlcNAc(b1-2)Man(a1-3)]Man(b1-4)GlcNAc(b1-4)GlcNAc
# How it was run: as §1
# [8] = target: GlcNAc(b1-3)Gal(b1-4)GlcNAc(b1-3)Gal(b1-4)GlcNAc(b1-3)GalNAc
# How it was run: as §1
# GlcNAc(b1-4)GlcNAc = target: GlcNAc(b1-4)GlcNAc
# How it was run: as §1
# [9] = target: GlcNAc(b1-4)GlcNAc(b1-4)GlcNAc(b1-4)GlcNAc(b1-4)GlcNAc
# How it was run: as §1
# [10] = target: GlcNAc(b1-6)Gal(b1-4)GlcNAc
# How it was run: as §1
# [11] = target: GlcNAc6S(b1-3)Gal(b1-4)GlcNAc
# How it was run: as §1
# [12] = target: Man(a1-2)Man(a1-2)Man(a1-6)[Man(a1-3)]Man
# How it was run: as §1
# [13] = target: Man(a1-2)Man(a1-3)[Man(a1-2)Man(a1-6)]Man(a1-6)[Man(a1-2)Man(a1-2)Man(a1-3)]Man
# How it was run: as §1
# [14] = target: Man(a1-3)[Man(a1-6)]Man(a1-6)[Man(a1-2)Man(a1-3)]Man(b1-4)GlcNAc(b1-4)GlcNAc
# How it was run: as §1
# [15] = target: Neu5Ac(a2-3)Gal(b1-4)GlcNAc(b1-2)Man
# How it was run: as §1
# [16] = target: Neu5Ac(a2-3)Gal(b1-4)GlcNAc(b1-3)Gal(b1-4)GlcNAc(b1-2)Man(a1-3)[Neu5Ac(a2-3)Gal(b1-4)GlcNAc(b1-3)Gal(b1-4)GlcNAc(b1-2)Man(a1-6)]Man(b1-4)GlcNAc(b1-4)GlcNAc
# How it was run: as §1
# [17] = target: Neu5Ac(a2-3)Gal(b1-4)GlcNAc(b1-6)[Neu5Ac(a2-3)Gal(b1-3)]GalNAc
# How it was run: as §1
# [18] = target: Neu5Ac(a2-3)Gal(b1-4)GlcNAc6S
# How it was run: as §1
# Neu5Ac(a2-6)Gal = target: Neu5Ac(a2-6)Gal
# How it was run: as §1
# [19] = target: Neu5Ac(a2-6)Gal(b1-4)GlcNAc(b1-2)Man(a1-3)[Neu5Ac(a2-6)Gal(b1-4)GlcNAc(b1-2)Man(a1-6)]Man(b1-4)GlcNAc(b1-4)[Fuc(a1-6)]GlcNAc
# How it was run: as §1
# [20] = target: Neu5Ac(a2-6)Gal(b1-4)GlcNAc(b1-3)Gal(b1-4)GlcNAc(b1-6)[Gal(b1-3)]GalNAc
# How it was run: as §1
# [21] = target: Neu5Ac(a2-6)Gal(b1-4)GlcNAc(b1-6)[Gal(b1-3)]GalNAc
# How it was run: as §1
# [22] = target: Neu5Gc(a2-3)Gal(b1-3)[Fuc(a1-4)]GlcNAc
# How it was run: as §1
binder,measurement,setting,value
B1,glycan array binding signal (z-score),Gal6S(b1-4)GlcNAc,-0.083
same,glycan array binding signal (z-score),[1],-0.076
same,glycan array binding signal (z-score),GalNAc(b1-3)Gal,-0.076
same,glycan array binding signal (z-score),GalNAc(b1-4)GlcNAc6S,-0.082
same,glycan array binding signal (z-score),[2],-0.064
same,glycan array binding signal (z-score),Glc(a1-6)Glc(a1-6)Glc,-0.077
same,glycan array binding signal (z-score),[3],-0.076
same,glycan array binding signal (z-score),[4],-0.069
same,glycan array binding signal (z-score),[5],-0.087
same,glycan array binding signal (z-score),[6],-0.079
same,glycan array binding signal (z-score),[7],-0.085
same,glycan array binding signal (z-score),[8],-0.084
same,glycan array binding signal (z-score),GlcNAc(b1-4)GlcNAc,-0.088
same,glycan array binding signal (z-score),[9],-0.086
same,glycan array binding signal (z-score),[10],-0.084
same,glycan array binding signal (z-score),[11],-0.08
same,glycan array binding signal (z-score),[12],-0.059
same,glycan array binding signal (z-score),[13],-0.081
same,glycan array binding signal (z-score),[14],0.041
same,glycan array binding signal (z-score),[15],-0.068
same,glycan array binding signal (z-score),[16],-0.005
same,glycan array binding signal (z-score),[17],-0.087
same,glycan array binding signal (z-score),[18],-0.079
same,glycan array binding signal (z-score),Neu5Ac(a2-6)Gal,-0.082
same,glycan array binding signal (z-score),[19],-0.074
same,glycan array binding signal (z-score),[20],-0.072
same,glycan array binding signal (z-score),[21],-0.077
same,glycan array binding signal (z-score),[22],-0.074
